Unmarked numbers belong to inactive results. Records with an inconclusive call do not appear. Where a call stands in place of a potency, no number is given. Activity calls are given as the source filed them. Unless noted, calls come from the whole dose curve; as a rule, active = well fitted curve in the direction sought with a large enough effect in the repeat runs; inconclusive = weak or mixed curves; inactive = no such curve, though single readings can be large; an effect the other way counts as inactive or inconclusive.
Tests used:
[1] = qHTS assay to identify small molecule agonists or antagonists of the thyroid stimulating hormone receptor (TSHR) signaling pathway - wild type cell line counter screen (AID 1259384; calls by dose curve)
Summary of the method: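 Wild-type Hek293 cells, 800/well, 18 h at 37C, then compound with Ro20-1724 for 30 min RT. cAMP by HTRF (cAMP-d2/anti-cAMP cryptate), 1 h RT, fluorescence read. 15 concentrations, triplicates.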

[2] = qHTS assay to identify small molecule agonists of the estrogen receptor alpha (ER-alpha) signaling pathway in the presence of an antagonist - cell viability counter screen (AID 1259386);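 note: series mostly up to about 92 µM; cells exposed to compounds for 22 h at 37 °C before the viability read; nearly all actives have a fitted effect of over 30% in size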
Summary of the method: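 VM7Luc4E2, stripped-serum pre-culture 5 d; 24hr plating; +ICI-182,780 10.0nM final; cpds 15 conc, 22hr, 37C/5% CO2; CellTiter-Fluor added at 21hr, fluorescence 1hr later.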

[3] = biological target: Progesterone receptor (Homo sapiens) (UniProt P06401); test: qHTS assay to identify small molecule antagonists of the progesterone receptor (PR) signaling pathway (AID 1346795; active = well fitted inhibition curve with a large enough effect in the signal ratio in the repeat runs, not every such curve was filed as active; the % refers to the signal ratio)
Chain of Progesterone receptor (Homo sapiens) (P06401 whole entry, looked up): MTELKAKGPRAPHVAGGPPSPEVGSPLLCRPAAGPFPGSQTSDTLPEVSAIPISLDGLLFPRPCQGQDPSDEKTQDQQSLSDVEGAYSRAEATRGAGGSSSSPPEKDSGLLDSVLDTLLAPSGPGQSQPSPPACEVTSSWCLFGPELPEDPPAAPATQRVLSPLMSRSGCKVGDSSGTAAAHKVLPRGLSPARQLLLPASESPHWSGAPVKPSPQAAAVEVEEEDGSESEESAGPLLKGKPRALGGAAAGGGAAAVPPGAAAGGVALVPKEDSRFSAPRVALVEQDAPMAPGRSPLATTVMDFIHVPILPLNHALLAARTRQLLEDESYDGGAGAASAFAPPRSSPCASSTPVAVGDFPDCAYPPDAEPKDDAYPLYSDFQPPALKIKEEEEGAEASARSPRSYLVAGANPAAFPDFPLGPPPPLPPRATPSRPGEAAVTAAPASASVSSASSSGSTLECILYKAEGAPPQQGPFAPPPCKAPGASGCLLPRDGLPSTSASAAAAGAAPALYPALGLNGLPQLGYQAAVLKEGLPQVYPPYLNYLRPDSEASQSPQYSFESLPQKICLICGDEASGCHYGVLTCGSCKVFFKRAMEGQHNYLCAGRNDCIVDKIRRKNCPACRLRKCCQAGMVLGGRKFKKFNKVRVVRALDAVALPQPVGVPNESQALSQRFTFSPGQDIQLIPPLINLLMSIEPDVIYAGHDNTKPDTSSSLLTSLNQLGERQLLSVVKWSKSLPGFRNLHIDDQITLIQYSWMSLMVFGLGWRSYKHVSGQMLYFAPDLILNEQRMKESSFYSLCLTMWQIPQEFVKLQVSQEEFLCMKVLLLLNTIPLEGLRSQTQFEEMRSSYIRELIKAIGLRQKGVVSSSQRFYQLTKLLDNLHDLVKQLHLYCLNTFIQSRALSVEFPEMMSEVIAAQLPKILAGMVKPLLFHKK
Summary of the method: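 PR-UAS-bla HEK293T cells carrying a UAS-driven beta-lactamase reporter were plated in medium with 2% charcoal-stripped FBS and rested 6 hr at 37C. Compounds were added with 1 nM R5020 (final) for 16 hr, then FRET substrate loaded 2 hr at room temperature.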

[4] = qHTS assay to identify small molecule antagonists of the progesterone receptor (PR) signaling pathway - cell viability counter screen (AID 1346798); note: series mostly up to about 92 µM; nearly all actives have a fitted effect of over 50% in size
Summary of the method: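 PR-UAS-bla HEK293T cells in medium with 2% charcoal-stripped FBS were treated with compounds plus R5020 for 16 hr at 37C. Cell viability was then read by CellTiter-Glo luminescence after 30 min at room temperature in the same wells.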

[5] = qHTS assay to identify small molecule agonists of the progesterone receptor (PR) signaling pathway - cell viability counter screen (AID 1346799; calls by dose curve; note: nearly all actives have a fitted effect of over 45% in size)
Summary of the method: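 PR-UAS-bla HEK293T cells, 3,000 per well in medium with 2% charcoal-stripped FBS, were preincubated 6 hr at 37C, then exposed to compounds for 16 hr; viability was read as CellTiter-Glo luminescence after 30 min at room temperature.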

[6] = qHTS assay to identify small molecule antagonists of the TGF-beta/Smad signaling pathway - cell viability counter screen (AID 1346824); note: nearly all actives have a fitted effect of over 50% in size
Summary of the method: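 SBE-bla HEK 293T cells, incubated overnight, then compound plus 0.25 ng/mL TGF-beta1 (stock added) for 5 hr at 37 C. Viability was read in the same wells by CellTiter-Glo luminescence after 30 min at room temperature.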

[7] = qHTS assay to identify small molecule agonists of the TGF-beta/Smad signaling pathway - cell viability counter screen (AID 1346829); note: top concentration of the series differs between compounds; nearly all actives have a fitted effect of over 45% in size
Summary of the method: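 CellTiter-Glo luminescence readout; SBE-bla HEK 293T cells, overnight plating, compound 5 hr at 37 C/5% CO2, then bla substrate 2 hr RT, then CellTiter-Glo 30 min RT.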

[8] = qHTS assay to identify small molecule agonists of the TGF-beta/Smad signaling pathway (AID 1346859; active = well fitted activation curve with a large enough effect in the signal ratio in the repeat runs, not every such curve was filed as active; the % refers to the signal ratio; note: series mostly up to about 77 µM)
Summary of the method: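 HEK 293T cells stably carrying a beta-lactamase reporter driven by the Smad binding element were seeded overnight, exposed to DMSO-dissolved compounds for 5 hr at 37 C, 5% CO2, then loaded with FRET substrate for 2 hr at room temperature.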

[9] = biological target: Thyrotropin-releasing hormone receptor (Homo sapiens) (UniProt P34981); test: qHTS assay to identify small molecule antagonists of the thyrotropin-releasing hormone receptor (TRHR) signaling pathway (AID 1346877; active = well fitted inhibition curve with a large enough effect in the repeat runs, not every such curve was filed as active; note: series mostly up to about 51 µM)
Chain of Thyrotropin-releasing hormone receptor (Homo sapiens) (P34981 whole entry, looked up): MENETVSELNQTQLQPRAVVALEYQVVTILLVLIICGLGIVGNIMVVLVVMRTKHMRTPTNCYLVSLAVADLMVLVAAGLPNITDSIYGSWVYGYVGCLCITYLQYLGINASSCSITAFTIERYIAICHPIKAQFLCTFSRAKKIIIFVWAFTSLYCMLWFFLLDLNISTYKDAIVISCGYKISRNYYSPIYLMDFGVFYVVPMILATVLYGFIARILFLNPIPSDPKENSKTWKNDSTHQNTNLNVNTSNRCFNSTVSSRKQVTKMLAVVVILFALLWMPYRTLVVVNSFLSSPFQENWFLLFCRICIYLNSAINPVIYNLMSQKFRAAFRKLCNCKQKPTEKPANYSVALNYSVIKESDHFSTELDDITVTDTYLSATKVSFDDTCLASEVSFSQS
Summary of the method: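 Intracellular calcium fluorescence, read kinetically every second over 3 min, reports TRH-evoked signalling in HEK293 cells carrying TRHR. Test compounds were added 5 min ahead of a 1 nM TRH challenge.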

[10] = biological target: Thyrotropin-releasing hormone receptor (Homo sapiens) (UniProt P34981); test: qHTS assay to identify small molecule agonists of the thyrotropin-releasing hormone receptor (TRHR) signaling pathway (AID 1346891; calls by dose curve; note: series mostly up to about 58 µM)
Summary of the method: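 TRHR-expressing HEK293 cells were plated 18 h at 37 °C/5% CO2, loaded with calcium dye 2 h at 37 °C, then given compound in DMSO; fluorescence was read kinetically for 3 min at 1 s intervals.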

[11] = Human pregnane X receptor (PXR) small molecule agonists, qHTS cell viability counter screen (AID 1346977); note: nearly all actives have a fitted effect of over 50% in size
Summary of the method: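 PXR-Luc HepG2 cells in medium with 5% charcoal-stripped FBS were pre-incubated 5hr, then exposed to compounds for 24hr at 37C. Viability was read in the same wells by CellTiter-Fluor fluorescence, reagent added after 23hr with a 1hr incubation.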

[12] = Caspase-3/7 induction in HepG2 cells by small molecules, qHTS assay (AID 1346978); note: nearly all actives have a fitted effect of over 15% in size
Summary of the method: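 Wild-type HepG2 cells, 2,000/well, settled 5 hr at 37 C and 5% CO2, then compound-treated for 17 hr; caspase-3/7 activity read by luminescent Caspase-Glo 3/7 after 30 min at room temperature.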

[13] = Caspase-3/7 induction in CHO-K1 cells by small molecules, qHTS cell viability counter screen (AID 1346979); note: nearly all actives have a fitted effect of over 35% in size
Summary of the method: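 Wild-type CHO-K1 cells were seeded at 1,500 per well, rested 5hr at 37 C, then exposed to compounds in DMSO. After 16hr, CellTiter-Fluor reagent was added and fluorescence read 1hr later as the viability measure.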

[14] = Caspase-3/7 induction in CHO-K1 cells by small molecules, qHTS assay (AID 1346980); note: nearly all actives have a fitted effect of over 15% in size
Summary of the method: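 Wild-type CHO-K1 cells exposed to compounds for 17hr at 37 C, 5% CO2. Caspase-3/7 activity then measured by Caspase-Glo 3/7 luminescence after 30min at room temperature.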

[15] = Caspase-3/7 induction in HepG2 cells by small molecules, qHTS cell viability counter screen (AID 1346981); note: series mostly up to about 92 µM; nearly all actives have a fitted effect of over 30% in size
Summary of the method: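 HepG2, WT, 2,000 cells/well; 5 hr pre-incubation 37 C/5% CO2; compound pin-transferred from DMSO; 16 hr exposure; CellTiter-Fluor, 1 hr; fluorescence read.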

[16] = biological target: Nuclear receptor subfamily 1 group I member 2 (Homo sapiens) (UniProt O75469); test: Human pregnane X receptor (PXR) small molecule agonists, qHTS assay (AID 1346982); note: nearly all actives have a fitted effect of over 35% in size; note: potency is the fitted concentration of half-maximal effect
Chain of Nuclear receptor subfamily 1 group I member 2 (Homo sapiens) (O75469 whole entry, looked up): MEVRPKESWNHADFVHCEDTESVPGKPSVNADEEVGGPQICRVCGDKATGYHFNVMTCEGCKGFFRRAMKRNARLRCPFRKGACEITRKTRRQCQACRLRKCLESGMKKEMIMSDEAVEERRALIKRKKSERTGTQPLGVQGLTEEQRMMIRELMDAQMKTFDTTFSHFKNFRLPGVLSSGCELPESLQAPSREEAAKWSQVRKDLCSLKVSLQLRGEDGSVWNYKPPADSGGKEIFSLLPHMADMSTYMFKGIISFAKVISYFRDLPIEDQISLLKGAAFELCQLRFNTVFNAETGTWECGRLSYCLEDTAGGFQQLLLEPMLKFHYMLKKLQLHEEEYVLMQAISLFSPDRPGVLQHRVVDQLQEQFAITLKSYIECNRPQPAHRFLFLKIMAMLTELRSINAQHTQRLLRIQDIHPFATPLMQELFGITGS
Summary of the method: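 Luciferase signal from ONE-Glo (30 min, room temperature) measured activation of hPXR-driven CYP3A4 reporter expression in PXR-Luc HepG2 cells treated with compounds for 24 hr at 37 C.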

[17] = biological target: Progesterone receptor (Homo sapiens) (UniProt P06401); test: qHTS assay to identify small molecule agonists of the progesterone receptor (PR) signaling pathway (AID 1346784; calls by dose curve; note: nearly all actives have a fitted effect of over 30% in size)
Summary of the method: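 PR-UAS-bla HEK 293T cells carrying a UAS-driven beta-lactamase reporter were seeded in medium with 2% charcoal-stripped FBS, preincubated 6 hr at 37C, then exposed to compounds in DMSO for 16 hr; agonism was read by LiveBLAzer B/G FRET fluorescence.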

[18] = biological target: Nuclear receptor subfamily 1 group I member 2 (Rattus norvegicus) (UniProt Q9R1A7); test: Rat pregnane X receptor (rPXR) activation by small molecules, qHTS assay (AID 1346983); settings: rPXR luciferase reporter cells, One-Glo luminescence, 24 h; max activation: active compounds read high; note: nearly all actives have a fitted effect of over 20% in size
Chain of Nuclear receptor subfamily 1 group I member 2 (Rattus norvegicus) (Q9R1A7 whole entry, looked up): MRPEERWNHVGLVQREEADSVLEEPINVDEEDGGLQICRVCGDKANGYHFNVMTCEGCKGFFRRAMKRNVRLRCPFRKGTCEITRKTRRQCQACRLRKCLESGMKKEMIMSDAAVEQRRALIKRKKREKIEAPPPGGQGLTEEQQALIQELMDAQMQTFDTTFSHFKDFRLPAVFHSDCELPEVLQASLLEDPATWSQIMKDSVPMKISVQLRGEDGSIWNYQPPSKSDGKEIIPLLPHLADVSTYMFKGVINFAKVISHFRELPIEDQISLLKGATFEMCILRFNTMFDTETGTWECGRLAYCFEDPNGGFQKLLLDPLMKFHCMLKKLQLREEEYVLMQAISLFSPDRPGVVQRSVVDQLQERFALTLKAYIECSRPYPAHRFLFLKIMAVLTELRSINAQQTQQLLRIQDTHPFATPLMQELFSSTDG
Summary of the method: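 Cell-based rPXR activation assay: rPXR cells, 2,000 per well, rested 5hr at 37 C, then exposed to compounds in DMSO for 24 hr at 37 C. Luciferase activity read by One-Glo luminescence after 30 min at room temperature.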

SMILES	outcome [1]	outcome [2]	Potency [3]	outcome [4]	Potency [5]	outcome [6]	outcome [7]	outcome [8]	outcome [9]	Potency [10]	outcome [11]	outcome [12]	Potency [13]	outcome [14]	outcome [15]	Potency [16]	Potency [17]	max activation [18]
C=CCN(CC=C)CC=C	inactive	inactive	inactive	inactive	inactive	inactive	inactive	inactive	inactive	inactive	inactive	inactive	inactive	inactive	inactive	inactive		
Cc1cc2c(cc1CC(=O)c1sccc1S(=O)(=O)Nc1onc(C)c1Cl)OCO2		inactive	inactive	inactive	inactive	inactive		inactive			inactive	inactive	inactive	inactive	inactive		inactive	
COc1cc(OC)cc(OC)c1		inactive	inactive	inactive	inactive		inactive	inactive	inactive	inactive	inactive	inactive	inactive	inactive	inactive	inactive	inactive	-1.98%
Cc1ccc(O)c(C(=O)c2ccccc2)c1	inactive	inactive	inactive	inactive	inactive	inactive	inactive	inactive	inactive	inactive	inactive	inactive	inactive	inactive	inactive			
CC(C)(C)C(=O)CCc1ccc(Cl)cc1	inactive	inactive	inactive		inactive		inactive	inactive	inactive	inactive	inactive	inactive	inactive	inactive	inactive	inactive	inactive	
COC(C)(C)CC(C)=O		inactive		inactive		inactive		inactive	inactive	inactive	inactive	inactive	inactive	inactive	inactive	inactive	inactive	
CC(C)OC(=O)C(C(=O)OC(C)C)=C1SC=CS1	inactive	inactive		inactive		inactive	inactive	inactive	inactive	inactive	inactive	inactive	inactive	inactive	inactive	26.6 µM (active)	inactive	6.37%
CC1(C)C(=O)C(C)(C)C1=O		inactive	inactive	inactive	inactive			inactive	inactive	inactive	inactive	inactive	inactive	inactive	inactive	inactive	inactive	
C=C(C)C(=O)OCCOC1CC2CC1C1C=CCC21 (configuration not stated)	inactive	inactive	inactive	inactive	inactive		inactive	inactive	inactive	inactive	inactive	inactive	inactive	inactive	inactive		inactive	

— PubChem BioAssay (Tox21)
